Several values for one entry are separate records, joined by “and”; a condition that tells them apart may be missing. Identical values can stand only once. Results filed as inconclusive are left out. Some compounds were tested as several samples or in several runs, with calls that do not always agree. Activity calls are given as the source filed them. Calls come from the whole dose curve; as a rule, active = well fitted curve in the direction sought with a large enough effect; inconclusive = small, poorly fitted or top-dose-only effect, or another doubt; inactive = no such curve, though single readings can be large; an effect the other way counts as inactive or inconclusive.

These results are taken from PubChem BioAssay (NCATS).

In one assay the test system is MKL-1. The assay can be described thus: qHTS assay to identify novel small-molecules to repurpose for Merkel cell carcinoma treatment (AID 1296009). Note: nearly all actives have a fitted effect of over 60% in size. Note: potency is the fitted concentration of half-maximal effect. The following applies: MCC and control cell lines, CellTiter-Glo viability, 72 h; series mostly up to 46 µM. Put shortly:
(§1)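 Dose-response viability screen; 72 hr exposure at 37 degree celsius; CellTiter-Glo added, 10 min room temperature, luminescence read; RLUs scaled between no-cell and DMSO wells.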
For orientation: qHTS replaces the single test concentration by a dilution series.

A further assay relates to MKL-2. Described as above. The following applies: MCC and control cell lines, CellTiter-Glo viability, 72 h; series mostly up to 46 µM. The method in brief:
as §1
Background: In ATP-based viability assays light output follows the ATP content of the culture.

The test system of a further assay is NIH3T3. The description is as above. The following applies: MCC and control cell lines, CellTiter-Glo viability, 72 h. The method in brief: as §1
Another assay relates to UISO. The description is as above. The note with it: MCC and control cell lines, CellTiter-Glo viability, 72 h; series mostly up to 46 µM. The method in brief:
as §1

A further assay concerns WaGa. The assay is described as above. The note with it: MCC and control cell lines, CellTiter-Glo viability, 72 h; series mostly up to 46 µM. Put shortly:
as §1

The subject of the next assay is C33A. Nature of the assay: Primary qHTS to identify gynecologic anti-cancer compounds using libraries of approved drugs and bioactive compounds (AID 1345084). Note: nearly all actives have a fitted effect of over 55% in size. The following applies: Gynecologic cancer cell panel viability, ATPlite luminescence, 48 h; series mostly up to 57.5 µM. The method in brief: (§2)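 Luminescence from the ATPlite ATP-monitoring reagent indicates viable cell number; lower signal means cytotoxicity. Cells received compound 16 h after seeding and were exposed for 48 h across five concentrations.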

A further assay deals with CAOV3. Described as above. The note with it: Gynecologic cancer cell panel viability, ATPlite luminescence, 48 h; series mostly up to 57.5 µM. Put shortly: as §2
Another assay concerns CASKI. The description is as above. The following applies: Gynecologic cancer cell panel viability, ATPlite luminescence, 48 h; series mostly up to 57.5 µM. The method in brief: as §2
Another assay relates to Es-2. The description is as above. The note with it: Gynecologic cancer cell panel viability, ATPlite luminescence, 48 h; series mostly up to 57.5 µM. Put shortly:
as §2

Another assay relates to HeLa. The assay is described as above. The note with it: Gynecologic cancer cell panel viability, ATPlite luminescence, 48 h; series mostly up to 57.5 µM. Put shortly:
as §2

Another assay has as its system Hek293T. The assay is described as above. The note with it: Gynecologic cancer cell panel viability, ATPlite luminescence, 48 h, control line for the selectivity index; series mostly up to 57.5 µM. Put shortly:
as §2

Another assay relates to JEG-3. The assay is described as above. The note with it: Gynecologic cancer cell panel viability, ATPlite luminescence, 48 h; series mostly up to 57.5 µM. Put shortly: as §2
Another assay deals with OV90. The description is as above. The following applies: Gynecologic cancer cell panel viability, ATPlite luminescence, 48 h; series mostly up to 57.5 µM. The method in brief: as §2
A further assay concerns PA-1. The assay is described as above. The following applies: Gynecologic cancer cell panel viability, ATPlite luminescence, 48 h; series mostly up to 57.5 µM. Put shortly: as §2
A further assay relates to SKOV3. The description is as above. The note with it: Gynecologic cancer cell panel viability, ATPlite luminescence, 48 h; series mostly up to 57.5 µM. Put shortly: as §2
For a further assay, the system named is Tov-21-G. The description is as above. The following applies: Gynecologic cancer cell panel viability, ATPlite luminescence, 48 h; series mostly up to 57.5 µM. Put shortly:
as §2

The subject of another assay is Tov112D. Described as above. The following applies: Gynecologic cancer cell panel viability, ATPlite luminescence, 48 h; series mostly up to 57.5 µM. Put shortly:
as §2

Assay [1] in a line: Drug repurposing screens with cells derived from glioblastoma tumor samples (AID 1345199). Note: nearly all actives have a fitted effect of over 40% in size. The following applies: GBM patient neurospheres viability, ATP luminescence, 48 h. Put shortly:
(§3)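 Primary testing used CD133+ neurospheres from four GBM patients, seven concentrations, 48 h exposure and ATP-based viability; confirmation added three slower-growing patient lines.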

The test system of a further assay is astro. Described as above. The following applies: viability, ATP luminescence, 48 h; series mostly up to 45.9 µM. Put shortly:
as §3

The mark [2] stands for this setting: at 44.8 µM (top of the series) unless noted.
[3] abbreviates: at 45.9 µM (top of the series), tumour line B.
Setting [4] is: at 45.9 µM (top of the series), tumour line D.
[5] abbreviates: at 46.1 µM (top of the series), tumour line C.
% is set by controls: 0 for no effect and ±100 for the full control effect.

Take `Cc1cc2cc3c(C)cc(=O)oc3c(C)c2o1`: the Potency entry in the assay on MKL-1, in the assay with MKL-2, with UISO, in the assay with C33A, in the assay with CAOV3 and in the assay on CASKI was “inactive” throughout. The Potency entry with Es-2, with HeLa, in the assay with Hek293T, with JEG-3, with OV90 and in the assay with PA-1 was “inactive” throughout. Besides, the Potency result in the assay with SKOV3, in the assay with Tov-21-G, with Tov112D and in the assay with astro was “inactive” each time. Moreover, in the assay with NIH3T3 (setting [2]), the outcome was inactive. Also, the Potency entry in the assay on WaGa is “inactive and 4.69 µM (active)”. Moreover, the activity, negative = cell killing was -6.21% (inactive) in [1] (at 20 µM (top of the series), tumour line C); -13.8% (inactive) in [1] (at 21.2 µM (top of the series), tumour line B); -30.4% (inactive) in assay [1] (at 21.2 µM (top of the series), tumour line D).

On to `CCCc1cc(=O)[nH]c(=S)[nH]1`, for which the Potency entry in the assay with MKL-1, with MKL-2, in the assay on UISO, with C33A, in the assay with CAOV3 and in the assay with CASKI was “inactive” each time. The Potency result in the assay with Es-2, with HeLa, in the assay with Hek293T, in the assay with JEG-3, with OV90 and in the assay on PA-1 was “inactive” each time. Further, the Potency result with Tov-21-G, in the assay with Tov112D and in the assay on astro was “inactive” throughout. The outcome in the assay on NIH3T3 (setting [2]) was “inactive; activator”. Moreover, the Potency entry in the assay with WaGa is “inactive and 18.7 µM (active)”. For the same molecule, the activity, negative = cell killing was -8.42% (inactive) in assay [1] (setting [3]), -9.52% (inactive) in [1] (setting [4]) and -10.7% (inactive) in assay [1] (setting [5]).

Regarding `O=C(NC(Cc1cc(=O)[nH]c2ccccc12)C(=O)O)c1ccc(Cl)cc1` (stereo not given), the Potency result in the assay on MKL-1, in the assay with MKL-2, in the assay with UISO, in the assay on WaGa, in the assay on C33A and with CAOV3 was “inactive” each time. Further, the Potency result with CASKI, in the assay on Es-2, with HeLa, in the assay with Hek293T, in the assay on JEG-3 and in the assay with OV90 was “inactive” in each case. Also, the Potency entry with PA-1, in the assay with SKOV3, with Tov-21-G, with Tov112D and in the assay on astro was “inactive” each time. The molecule was called inactive in the assay with NIH3T3 (setting [2]).

For the molecule `CCC(C)(Oc1ccc(C2(c3ccc(OC(C)(CC)C(=O)O)cc3)CCCCC2)cc1)C(=O)O` (stereo not given), the Potency result in the assay on MKL-1, with MKL-2, in the assay with UISO, in the assay on WaGa, with C33A and with CAOV3 was “inactive” each time. Also, the Potency result in the assay on CASKI, in the assay with Es-2, in the assay on HeLa, in the assay with Hek293T, with JEG-3 and in the assay with OV90 was “inactive” in each case. For the same molecule, the Potency entry with PA-1, in the assay on SKOV3, in the assay with Tov-21-G, in the assay with Tov112D and with astro was “inactive” each time. Also, in the assay with NIH3T3 (setting [2]), the result was inactive.

For `Nc1nc(OCc2ccccc2)c2[nH]cnc2n1`, the Potency result with MKL-1, with MKL-2, in the assay on UISO and with WaGa was “inactive” each time. Also, the result in the assay on NIH3T3 (setting [2]) was inactive.

Regarding `O=C1NC(=O)C(c2ccccc2[N+](=O)[O-])=C1Nc1ccc(O)c(Cl)c1`, the Potency result in the assay with MKL-1, in the assay with MKL-2, with UISO and with WaGa was “inactive” throughout. Further, in the assay on NIH3T3 (setting [2]), the molecule was classed as inactive.

For `CNC[C@H](O)c1ccc(O)c(O)c1`, the Potency result in the assay on MKL-1, in the assay on MKL-2, with UISO, in the assay with WaGa, in the assay with C33A and in the assay on CAOV3 was “inactive” in each case. The Potency result with CASKI, in the assay on Es-2, with HeLa, in the assay on Hek293T, in the assay on JEG-3 and in the assay with OV90 was “inactive” each time. In addition, the Potency entry with PA-1, in the assay with SKOV3, with Tov-21-G, in the assay on Tov112D and in the assay on astro was “inactive” each time. In addition, the molecule was called inactive in the assay on NIH3T3 (at 17.4 µM (top of the series)) and with NIH3T3 (at 92 µM (top of the series)). The activity, negative = cell killing in assay [1] (setting [3]) is -6.05% (inactive); in assay [1] (setting [4]), -9.08% (inactive); in assay [1] (at 46 µM (top of the series), tumour line A), -12.1% (inactive); in [1] (setting [5]), -9.48% (inactive).
